{"source": "PubChem BioAssay (EPA / NIEHS)", "note": "Records with an inconclusive call do not appear. Active and inactive are the calls of the source. How the source made its calls: active means hit-call score of the fitted dose curve at least 0.9, where 1 is the maximum; inconclusive means response in the unintended direction; inactive means score below 0.9.", "data": [{"target": "Nuclear receptor subfamily 4 group A member 2 (Homo sapiens) (UniProt P43354)", "sequence (P43354 whole entry, looked up)": "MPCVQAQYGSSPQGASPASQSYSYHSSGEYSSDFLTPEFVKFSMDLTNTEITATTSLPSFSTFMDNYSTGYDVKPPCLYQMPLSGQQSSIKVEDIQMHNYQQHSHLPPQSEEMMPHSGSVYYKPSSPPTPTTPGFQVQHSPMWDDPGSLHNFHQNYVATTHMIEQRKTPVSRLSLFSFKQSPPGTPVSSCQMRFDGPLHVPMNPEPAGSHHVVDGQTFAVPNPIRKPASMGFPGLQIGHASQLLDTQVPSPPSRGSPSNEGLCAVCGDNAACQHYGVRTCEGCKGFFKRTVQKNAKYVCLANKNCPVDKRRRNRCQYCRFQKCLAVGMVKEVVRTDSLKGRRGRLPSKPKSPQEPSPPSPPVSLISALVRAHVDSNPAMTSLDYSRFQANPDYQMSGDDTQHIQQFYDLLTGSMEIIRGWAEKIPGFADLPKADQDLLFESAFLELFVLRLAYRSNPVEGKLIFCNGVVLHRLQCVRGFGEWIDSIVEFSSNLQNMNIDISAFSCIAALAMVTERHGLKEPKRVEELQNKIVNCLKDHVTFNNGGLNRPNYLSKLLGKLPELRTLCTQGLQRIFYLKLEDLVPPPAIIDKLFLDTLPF", "experiment": "ATG_NURR1_TRANS: Attagene TRANS-FACTORIAL HepG2 Assay for human Nuclear Receptor Related Protein 1 (NURR1) (AID 2282985)", "details": "HepG2 Attagene TRANS reporter, mRNA readout", "procedure": "ATG_TRANS is a cell-based, multiplexed-readout assay that uses HepG2, a human liver cell line, with measurements taken at 24 hours after chemical dosing in a 24-well plate.ATG_NURR1_TRANS is one of 30 assay component(s) measured or calculated from the ATG_TRANS assay. It is designed to make measurements of mRNA induction, a form of inducible reporter, as detected with fluorescence intensity signals by Reverse transcription polymerase chain reaction (RT-PCR) and Capillary electrophoresis technology.Data from the assay component ATG_NURR1_TRANS was analyzed into 1 assay endpoint. This assay endpoint, ATG_NURR1_TRANS, was analyzed in the positive analysis fitting direction relative to DMSO as the negative control and baseline of activity. Using a type of inducible reporter, measures of mRNA for gain-of-signal activity can be used to understand the reporter gene at the transcription factor-level as they relate to the gene NR4A2. Furthermore, this assay endpoint can be referred to as a primary readout, because this assay has produced multiple assay endpoints where this one serves a reporter gene function. To generalize the intended target to other relatable targets, this assay endpoint is annotated to the nuclear receptor intended target family, where the subfamily is orphan.\nHuman liver HepG2 cells are transiently transfected with multiple reporter transcription units (MRTUs) in 6-well plates using FuGene 6 reagent (Roche; 3 ml FuGene/1 mg DNA). The MRTU constructs are regulated by a cis-regulating element (promoter). […] A major difference between the CIS and TRANS system is that in CIS activities of endogenous TFs are measured, whereas the TRANS assay evaluates changes in activities of exogenous, chimeric NR-Gal4 proteins. […] At the end of 24 hour incubation, total RNA was isolated using TriZol reagent (Invitrogen). The isolated RNA is then reverse-transcribed using oligo(dT) primer and Mo-MLV reverse transcriptase (Invitrogen) with DNAse I (Ambion) treatment for 30 min. The one-tenth of the produced cDNA was amplified by PCR using Taq DNA polymerase (Invitrogen) and two reporter sequence-specific primers. The PCR products were fluorescently labeled by primer extension with 6-arboxyfluorescein (6-FAM) 5'-labeled reporter sequence-specific primer (2 min at 95 C, 20 s at 68 C and 10 min at 72 C) and these products were digested with 5U of HpaI (New England Biolabs) for 2h at 37 C. The fragments were purified using Qiaquick PCR columns (Qiagen), analyzed on an ABI 3130xL genetic analyzer (Applied Biosystems) with peak positions identified by using a set of X-rhodamine (ROX)-labeled MapMarker1000 molecular weight standards (BioVentures). The raw capillary electrophoresis data was processed using Attagraph software (Attagene).", "values": [{"molecule": "O=C(c1ccccc1)c1ccc(O)cc1O", "outcome": "inactive"}, {"molecule": "CC(C)OC(=O)COc1ccc(Cl)cc1Cl", "outcome": "inactive"}, {"molecule": "CCCCCC/C=C/CCCCCCCC(=O)O", "AC50": "67.1 µM (active)"}, {"molecule": "COCCOCCC[Si](C)(O[Si](C)(C)C)O[Si](C)(C)C", "outcome": "inactive"}, {"molecule": "OC(O)C(F)(F)C(F)(F)F", "outcome": "inactive"}, {"molecule": "CC(C)Nc1ccc(NC(C)C)c2c1C(=O)c1ccccc1C2=O", "outcome": "inactive"}, {"molecule": "O=C(c1ccccc1)c1ccc(Cl)cc1", "outcome": "inactive"}, {"molecule": "O=C1c2ccccc2C(=O)c2c(Cl)cccc21", "outcome": "inactive"}, {"molecule": "O=S(=O)(Cl)C(F)(F)C(F)(F)C(F)(F)C(F)(F)C(F)(F)C(F)(F)C(F)(F)C(F)(F)F", "outcome": "inactive"}, {"molecule": "CCN(CC)c1ccc(N=Nc2ccccc2)cc1", "outcome": "inactive"}, {"molecule": "CC(C)(C)c1cc(Cc2cc(C(C)(C)C)c(O)c(C(C)(C)C)c2)cc(C(C)(C)C)c1O", "outcome": "inactive"}, {"molecule": "O=C(O)C(F)(F)OC(F)(F)C(F)(F)OC(F)(F)C(F)(F)OC(F)(F)F", "outcome": "inactive"}, {"molecule": "CN(C(=O)C(F)(F)C(F)(F)C(F)(F)F)[Si](C)(C)C", "outcome": "inactive"}, {"molecule": "Cc1ccc(S(=O)(=O)C(I)I)cc1", "outcome": "inactive"}, {"molecule": "Cc1cc(C)c(O)c(C(C)(C)C)c1", "outcome": "inactive"}, {"molecule": "O=C(Cl)c1ccc(Cl)cc1Cl", "outcome": "inactive"}, {"molecule": "O=c1[nH]cccc1O", "outcome": "inactive"}, {"molecule": "FC(F)(F)C(F)(F)C(F)(F)CC1CO1", "note": "(stereo not given)", "outcome": "inactive"}, {"molecule": "CC1=CC2C3C=CC(C3)C2C1C", "note": "(stereo not given)", "outcome": "inactive"}, {"molecule": "Cc1cc(=O)[nH]c(C(C)C)n1", "outcome": "inactive"}, {"molecule": "CC(C)CCCC(C)CCO", "note": "(stereo not given)", "outcome": "inactive"}, {"molecule": "COC(F)(C(F)F)C(F)(F)F", "note": "(stereo not given)", "outcome": "inactive"}, {"molecule": "CCOC(C=C(C)CCC=C(C)C)OCC", "outcome": "inactive"}, {"molecule": "NC(O)(C(F)(F)F)C(F)(F)F", "outcome": "inactive"}, {"molecule": "C=CC(=O)OCCC(F)(F)C(F)(F)C(F)(F)C(F)(F)F", "outcome": "inactive"}, {"molecule": "Cc1cc(O)c(C(C)(C)C)cc1C(C)(C)C", "AC50": "5.29 µM (active)"}, {"molecule": "O=C(O)C(F)(F)C(F)(F)C(F)(F)OC(F)(C(F)(F)F)C(F)(F)F", "outcome": "inactive"}, {"molecule": "CC1=CCC(=O)O1", "outcome": "inactive"}, {"molecule": "NC(=O)C(F)(F)C(F)(F)C(F)(F)C(F)(F)C(F)(F)C(F)(F)C(F)(F)F", "outcome": "inactive"}, {"molecule": "OCCCC(F)(F)C(F)(F)C(F)(F)C(F)(F)C(F)(F)C(F)(F)C(F)(F)C(F)(F)F", "AC50": "7.38 µM (active)"}, {"molecule": "CCOC(=O)CC(=O)C(F)(F)C(F)(F)F", "outcome": "inactive"}, {"molecule": "Cc1ccc([N+](=O)[O-])c(C)c1", "outcome": "inactive"}, {"molecule": "CCOC(OCC)OCC", "outcome": "inactive"}, {"molecule": "N#Cc1ccccc1O", "outcome": "inactive"}, {"molecule": "O=C(O)C(F)(F)C(F)(F)C(F)(F)C(F)(F)C(F)(F)C(F)(F)C(F)F", "outcome": "inactive"}, {"molecule": "OCC(F)(F)C(F)(F)C(F)(F)CO", "outcome": "inactive"}, {"molecule": "CCCC(=O)OCC(COC(=O)CCC)OC(=O)CCC", "outcome": "inactive"}, {"molecule": "CNS(=O)(=O)C(F)(F)C(F)(F)C(F)(F)C(F)(F)C(F)(F)C(F)(F)C(F)(F)C(F)(F)F", "outcome": "inactive"}, {"molecule": "CN1CN(C)CN(C)C1", "outcome": "inactive"}, {"molecule": "CCC(=O)OC(C)c1ccccc1", "note": "(stereo not given)", "outcome": "inactive"}]}]}
